# Test results as given in PubChem BioAssay AID876 (University of Pittsburgh Molecular Library Screening Center, 2007).
# Some of the results follow. Values without a mark were called inactive. How the calls were made is not given here.
# Assay: H2O2 production by redox-active compounds – biochemical, artefact control for Plk1 PBD inhibitor project, dose response (AID 876)
# Settings: redox cycling H2O2 generation, DTT, counter-screen
row,SMILES,EC50
1,CCOC(=O)c1cc2n(c1N)-c1ccccc1C2=O,> 50 µM
2,CC1(C)CC(=O)C=C(NCc2ccncc2)C1,> 50 µM
3,Oc1ccc2ccc3cccc[n+]3c2c1,> 50 µM
4,COc1ccc(Nc2oc(-c3ccccc3Cl)nc2C#N)cc1,> 50 µM
5,O=C(NCCc1ccccc1)/C(=C\c1ccc([N+](=O)[O-])cc1)NC(=O)c1ccccc1,> 50 µM
